Pf growth 96h = P. falciparum growth inhibition at 96 hour, primary screen for plastid delayed-death inhibitors. P. falciparum luciferase reporter growth, 96 h. Potency, µM (highest dose often 28.7 µM), without a hit: top-dose activity change, negative = inhibition, actives largely listed as inhibitors. actives 6.9% (n = 320,000). AID 504834; also: potency is read from the fitted curve at half-maximal effect; % is scaled to controls: 0 for no effect and ±100 for the full control effect
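Two-generation exposure (96 h) targets delayed-death phenotype. Reporter parasites carrying integrated firefly luciferase, in red cells at 2% hematocrit and 0.05% parasitemia final, kept at 37 C, 5% CO2; luminescence loss indicates inhibition.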
SARS PLpro yeast = inhibitors of SARS-CoV papain-like protease in yeast; S. cerevisiae expressing SARS-CoV PLpro, growth rescue; Potency, µM (doses to about 32.9 µM), for the others: at the top dose activity, positive = growth rescue, usual class: activators; actives 0.19% (n = 330,000); calls by dose curve; also: potency is read from the fitted curve at half-maximal effect; 0% is about no effect; nearly all actives have a fitted effect of over 55% in size
Shiga toxin inh = Shiga toxin inhibition; actives 9.2% (n = 290,000); inhibition, % at 38.7 µM; Vero cells, Shiga toxin protein synthesis inhibition reporter; in the data active = inhibition mostly above about 28%, no sharp cut-off; inactive = mostly below about 43%; also: 0% is about no effect
CHX counter = affects cycloheximide protein synthesis inhibition readout, counter-screen; cell reporter, cycloheximide protein synthesis inhibition counterscreen; max response, %; actives 12% (n = 300,000); in the data active = max response mostly above about 13%, no sharp cut-off; inactive = mostly below about 14%; also: read at 38.3 µM for the half of the compounds with a filed dose; 0% is about no effect
Pf growth 48h = inhibits P. falciparum growth in the first generation, 48 h; AID 504832; P. falciparum luciferase growth in erythrocytes, 48 h; Potency, µM (series often up to 28.7 µM), inactives show at the highest dose activity change, negative = inhibition, usual class: inhibitors; actives 5.9% (n = 310,000); also: potency is read from the fitted curve at half-maximal effect; % is scaled to controls: 0 for no effect and ±100 for the full control effect
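Firefly luciferase activity from engineered P. falciparum reports growth; inhibitors lower the luminescent signal. Cultures contained 2% hematocrit erythrocytes at 0.1% final parasitemia.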
NS1 function inh = influenza NS1 inhibition; AID 2326; actives 0.4% (n = 270,000); Potency, µM (top dose mostly 46.1 µM), without a hit: at the top dose activity, positive = more growth; calls by dose curve; also: potency is read from the fitted curve at half-maximal effect; actives are rising curves; nearly all actives have a fitted effect of over 50% in size
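OD600 was taken as the measure of yeast growth restored by compound in an NS1-expressing S. cerevisiae strain. Cells had been washed out of glucose medium and diluted 1:100 into galactose -URA medium, pH 6.0.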
An asterisk follows results filed as active; u = inconclusive; x = not tested or not shown; [ ] = remark or other dose. In the library only some 21% were active in any assay of this set; here they are far more common. Unless noted, calls follow the shape of the dose curve; as a rule, active = well fitted inhibition curve with a large enough effect; inconclusive = small, poorly fitted or top-dose-only effect, or another doubt; inactive = no such curve, though single readings can be large or run the other way.

SMILES	Pf growth 96h	SARS PLpro yeast	Shiga toxin inh	CHX counter	Pf growth 48h	NS1 function inh
Cc1ccc(S(=O)(=O)N2CCN(C(=O)c3ccc(N4CCCCC4)c([N+](=O)[O-])c3)CC2)cc1	10µM*	4%	-8	11	u	7%
Cc1ccc2c(CN3CCN(Cc4ccccc4)CC3)cc(=O)oc2c1	u	-1%	18	-7	u	-1%
COc1ccc(NC(=O)Cc2c(C)n(C(=O)c3ccc(Cl)cc3)c3ccc(OC)cc23)cc1	3.3µM*	-17%	28	13	u	11%
CCc1ccc2[nH]c(C(=O)Nc3ccc(Br)c(C)n3)cc2c1	121%	1%	137*	32*	123%	1%
COc1ccc(-c2[nH]ncc2CNC(C)Cc2ccsc2)c(F)c1 (centres undefined)	4.7µM*	0%	-12	1	-21%	-8%
Cc1cc(C)cc(NC(=O)N2CCN(C/C=C/c3ccccc3)CC2)c1	2.9µM*	-1%	28	-3	-8%	-2%
COc1ccccc1CP(=O)(c1ccccc1)c1ccccc1	8%	-11%	2	-1	-2%	-2%
Cc1ccc(N(C)S(=O)(=O)c2ccc3[nH]cc(C(=O)NCCCN4CCOCC4)c(=O)c3c2)cc1C	u	-5%	-6	4	2.3µM*	-3%
COC(=O)c1ccc(-c2noc(CN3C[C@H]4CC[C@H]3C4)n2)cc1	u	-2%	21	19*	92%	1%
Cc1nc(N)sc1C(=O)N/N=C/c1c[nH]c2ccccc12	-3%	-2%	38	21*	x	11%
Cc1ccc(-c2cc(C(=O)Nc3cccnc3)c3ccccc3n2)o1	4.7µM*	-3%	7	8	x	-3%
COc1ccc(-n2nc([N+](=O)[O-])c(=NCCC3=CCCCC3)n2O)cc1	u	-2%	46	32*	-13%	-2%
Cc1cccc(-n2ccc(=O)c(C(=O)Nc3ccc(S(=O)(=O)N4CCOCC4)cc3)n2)c1	12µM*	12%	-9	10	-29%	10%
CN(C)Cc1ccccc1Sc1ccc(O)cc1O	20%	13%	-7	-2	-7%	-3%
O=C(O)c1cc(-c2ccc(Cl)s2)nc2ccccc12	27%	-3%	54*	14	3%	x
Cc1ccc(-c2onc3ccc(C(=O)O)cc23)cc1	-3%	-2%	180*	92*	306%	-34%
CO[C@]1(NC(=O)CSCC#N)C(=O)N2C(C(=O)O)=C(CSc3nnnn3C)CS[C@H]21	-15%	x	x	x	5%	x
N#CC1=C(N)Oc2c(oc(CO)cc2=O)C1c1ccccc1[N+](=O)[O-] (centres undefined)	-4%	0%	-16	-3	4%	2%
OC(COc1ccccc1)CN1CCN(CC(O)COc2ccccc2)CC1 (centres undefined)	17%	1%	11	-2	9%	x
O=C(Nc1ccccc1)c1ccc(-c2ccccc2C(F)(F)F)o1	u	-24%	73*	46*	u	-65%
O=C(NC1CC1)c1sccc1-n1cccc1	x	2%	-14	-2	17%	7%
CC(SCc1ccccc1)C(=O)N/N=C/c1ccc2c(c1)OCO2 (centres undefined)	-3%	3%	24	8	-10%	-17%
COc1ccc(CNC(=O)CCNS(=O)(=O)c2ccc(NC(C)=O)cc2)cc1OC	-41%	7%	x	x	-20%	x
CC(C)COc1cccc(C(=O)Nc2ccc(CN3CCOCC3)cc2)c1	8.3µM*	0%	16	17	-28%[0.00184 µM]	3%
CC1(C)CC(NC(=O)C2CCN(S(=O)(=O)c3ccc(F)cc3)CC2)CC(C)(C)N1	-39%	u	1	0	10%	-7%
SMILES	Pf growth 96h	SARS PLpro yeast	Shiga toxin inh	CHX counter	Pf growth 48h	NS1 function inh
CC(C)(C)NC(=O)c1ccccc1-c1nc(-c2ccccc2Cl)no1	2.1µM*	-3%	30	25*	30%	-66%
Clc1cc2c(c(CSc3nc4ccccc4n4cccc34)c1)OCOC2	-2%	-2%	-1	-3	u	2%
Cc1cc2sc(C)[n+](CCCOS(=O)(=O)O)c2cc1C	x	x	x	x	x	-3%
CCN1/C(=C\c2ccc3cc(C)ccc3[n+]2CC)Sc2cc(C)c(C)cc21	31%	-25%	2	4	5.2µM*	x
COc1ccc(C(=O)OCCN2CCCCC2)cc1	u	3%	51*	48*	21%	x
O=C(/C=C/c1ccc(Cl)c(C(F)(F)F)c1)N1CCN(c2ccccn2)CC1	8%	-6%	-2	-4	14%	-6%
O=C(Nc1c(-c2ccccc2)nc2ccccn12)c1ccco1	72%	1%	5	12*	39%	-8%
COc1cccc(/C=N/N=C(\N)c2nonc2N)c1O	54%	0%	116*	35*	164%	x
O=C(Nc1ccc(F)cc1)Nc1ccc2c(c1)OCO2	-28%	-2%	12	-2	u	3%
CCC(C)NC(=O)c1ccc(C)c(NC(=O)C2=C(C)OCCS2)c1 (centres undefined)	27%	1%	-5	-2	-4%	0%
c1ccc(Cn2c(SCc3nc4ccccc4s3)nnc2-c2ccco2)cc1	x	-9%	14	10	26%	-38%
COc1ccc(CNC(=O)c2[nH]c(C)c(C(C)=O)c2C)cc1	u	-2%	18	-1	15µM*	16%
O=C(NNc1c(F)c(F)cc(F)c1F)C1CCN(S(=O)(=O)c2ccccc2F)CC1	x	4%	x	x	x	x
CCOc1ccccc1OCCC(=O)OCC(=O)Nc1c(C)nn(-c2ccccc2)c1C	-2%	-1%	x	x	1%	x
Cc1cccc(N2N=C(C(=O)Nc3nc(C)cs3)CCC2=O)c1	-22%	0%	19	-7	-21%	-5%
Cc1ccc(NC(=O)N2C3CCCC2CC(NC(=O)C(C)(C)C)C3)cc1 (centres undefined)	36%	6%	3	3	-27%	25%
O=C(COC(=O)c1ccccc1)Nc1ccccc1Br	5%	0%	65*	40*	0%	2%
Cc1ccc(NC(=O)c2c3c(nc4ccccc24)CCC3)cc1S(=O)(=O)N(C)C	u	-2%	50*	37*	-14%	x
N/C(=N\OC(=O)/C=C/c1ccccc1)c1ccncc1	164%	-7%	71*	21*	107%	x
O=c1c2c3c(sc2nc(NCCO)n1-c1ccccc1)CCCC3	10%	4%	-27	-3	4%	0%
CCN1/C(=C/c2ccc3cc(C)cc(C)c3[n+]2CC)Sc2cc(C)ccc21	2%	-25%	-16	3	12µM*	x
CCN1CCN(C(=O)c2sc3nc(C)nc(N4CCC(C)CC4)c3c2C)CC1	u	4%	-7	-1	13µM*	-10%
CCNC(=S)N(CCc1ccccc1C)Cc1cc2cc(OC)c(OC)cc2[nH]c1=O	u	-3%	-7	-4	u	16%

High-throughput results: PubChem BioAssay, National Center for Advancing Translational Sciences (NCATS)
